This passage reports sensor-assay potency score (higher = more potent) results from the OligoGym collection.
Further: reference of the scale not given here.

One experiment has as its target ATP8A2. The experiment is described as follows: pooled miR-30 sensor sort-seq; sequence = guide strand. Particulars: shRNA.
For the sequence TTAAAGTTCATGATATTGCATG, the sensor-assay potency score (higher = more potent) was -0.75.
As to TTCAACATAACACATTGCCTGA, the sensor-assay potency score (higher = more potent) is -0.505.
Same read-out and setting: the figure for TTGTGTTGAAGCCTTCGCCATT is -1.44.
TTGAGTATACTTCACAACCTCA: the sensor-assay potency score (higher = more potent) is -0.741.
On the same count and under the same terms, the figure for TAATACATATCTGTGTCCCAGT is -0.374.

The target of a further experiment is ATP8B3. The description is as above. As to conditions: shRNA.
On to TTGGTCAACAGCAACTTCTCAG, for which the sensor-assay potency score (higher = more potent) was -0.358.
The sequence TTCTCTGACAGCAGCTCGCAGG showed a sensor-assay potency score (higher = more potent) of -0.893.
Regarding TTTTTGTGTCAAAACCAGCATA, the sensor-assay potency score (higher = more potent) was -0.74.
Same read-out and setting: with TTGACTGAGAAACCGAAGCCGA the figure was -0.857; with TTTCTTGTCATTCCATTCCAGG, -1.26; with TTTGATGTTGCTCTTCTTGAGA, -0.55.
Same read-out and setting: the figure for TAGTACATCTGCACGTCCCAGT is 0.127; for TAAATGACCAGTCCATAGCAGG it is -1.07.
Same read-out and setting: with TAGAAGTTGTACTTGGCCGTGC the figure was 1.18.
Sequence TAATTTTTGTGTCAAAACCAGC had a sensor-assay potency score (higher = more potent) of -1.1.
On the same count and under the same terms, with TTCTTTGACTGAGAAACCGAAG the figure was -1.15; with TTGGTCTTGTATTTCTTCCTTT, -0.502.

The target of another experiment is AVPR1B. The experiment is described as above. Particulars: shRNA.
On to TTCACTGTTCGGATCTTGGCCC, for which the sensor-assay potency score (higher = more potent) turned out to be 0.0628.
Sequence TAGGTTTTTACAGATCTCATGG returned a sensor-assay potency score (higher = more potent) of 0.26.
The same measure, in the same setting: with TTTTAGGTTTTTACAGATCTCA the figure was -0.253; with ATCAGGGGCATTCTTGTCCCAC, -1.06.
Still for that read-out and setting: the figure for ATCTTCACTGTTCGGATCTTGG is -1.06; for AAGATAGCCAGGGTGGTCCAGG it is -1.04; for TGTGTCTTGACTTTTAGGTTTT it is -1.08.
TTGGTGGAATCTTCATCAGGGG: the sensor-assay potency score (higher = more potent) is -0.225.
In turn, TAGGTGGAGGCAAACATGCTGA returned a sensor-assay potency score (higher = more potent) of -0.677.
For the sequence TTTACAGATCTCATGGCAGATG, the sensor-assay potency score (higher = more potent) is -1.02.
For the sequence TTGGCCAGCTCCTCATCCCGGC, the sensor-assay potency score (higher = more potent) is -0.765.
On the same count and under the same terms, with ATCTGGACACTGAAGAAGGGAG the figure was -1.3; with TGACAGACAGCCAGGTAGCGGT, -1.51.
The same measure, in the same setting: the figure for TTCTTGTCCCACACGGACCACA is -1.03; for TGGTGGAATCTTCATCAGGGGC it is -1.82.
With TTGGTGACTCTTCAGGCCTGGG, the sensor-assay potency score (higher = more potent) is -0.954.
Same read-out and setting: the figure for TAAGTGCAGCACGAACAGGTGC is -0.436.
Same read-out and setting: the figure for AAACATGCTGAGCACCTGCAGG is -1.16; for TTGACTTTTAGGTTTTTACAGA it is -0.906.
Still for that read-out and setting: with TTTAGGTTTTTACAGATCTCAT the figure was -1.13; with TCTGCCAGCTCCAAGTCCCTTG, -1.14.
As to TTTTTACAGATCTCATGGCAGA, the sensor-assay potency score (higher = more potent) was -0.895.
The same measure, in the same setting: the figure for TTAGGTTTTTACAGATCTCATG is -1.16.
